Assay outcomes (PubChem)
Compounds with a hit are over-represented: about 4% of the library has one in this group of screens.
ADAM17 inh = ADAM17 inhibition, QFRET primary screen; P78536; recombinant ADAM17, EDANS/DABCYL FRET peptide cleavage; inhibition, % at 6.95 µM; actives 0.83% (n = 370,000);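 active = inhibition above the mean of compounds lying between control limits plus 3 SD, set per campaign, cut at about 8.5% in these data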;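 also: 0% = DMSO-only wells as the low control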
Target sequence (P78536 215-824 limits assumed): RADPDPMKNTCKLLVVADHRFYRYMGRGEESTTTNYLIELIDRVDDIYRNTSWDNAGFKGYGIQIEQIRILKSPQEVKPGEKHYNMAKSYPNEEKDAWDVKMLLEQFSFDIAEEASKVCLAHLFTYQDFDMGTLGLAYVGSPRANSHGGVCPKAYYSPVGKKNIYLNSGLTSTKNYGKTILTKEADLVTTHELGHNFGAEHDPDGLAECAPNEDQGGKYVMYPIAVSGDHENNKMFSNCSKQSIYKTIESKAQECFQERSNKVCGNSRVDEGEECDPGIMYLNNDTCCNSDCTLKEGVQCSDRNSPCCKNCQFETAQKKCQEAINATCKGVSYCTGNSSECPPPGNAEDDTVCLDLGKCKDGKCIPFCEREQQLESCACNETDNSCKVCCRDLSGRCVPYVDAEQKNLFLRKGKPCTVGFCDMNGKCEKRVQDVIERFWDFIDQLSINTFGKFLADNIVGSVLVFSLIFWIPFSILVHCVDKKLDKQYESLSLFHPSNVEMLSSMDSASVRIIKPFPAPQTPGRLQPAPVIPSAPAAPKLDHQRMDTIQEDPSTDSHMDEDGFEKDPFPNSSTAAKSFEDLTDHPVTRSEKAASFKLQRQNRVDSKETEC
ADAM10 inh = inhibits human ADAM10 | O14672 | recombinant ADAM10, EDANS/DABCYL FRET peptide cleavage, 3 h | inhibition, % at 7 µM | actives 0.62% (n = 370,000);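 active = inhibition above a per-campaign cutoff equal to the mean of compounds falling between control-based bounds plus 3 SD, cut at about 20% in these data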;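 also: 0% = DMSO wells while the 100% control is not disclosed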
GRIN3A LBD mod = NR3A (human) ligand-binding domain modulation; AID 1259313; NR3A LBD differential scanning fluorimetry, Tm shift; 0% = protein alone, 100% = glycine-bound protein; actives 2.5% (n = 340,000); Tm shift relative to glycine control, % at 25 µM;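 active = melting temperature shift of at least 10% of the positive control shift, at one fixed dose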
aDG glyco act = alpha-DG glycosylation activation | actives 0.22% (n = 360,000) | Pro5-aDG cells, alpha-DG glycosylation AlphaScreen (IIH6); 0% Pro5, 100% B10-LARGE cell signal | activation, % at 10 µM;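 active = activation of at least 8% versus controls, or a plate z-score of at least 8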;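 also: Pro5 are CHO cells carrying HIG-tagged alpha-DG that lacks glycosylation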
FAS-TE inh = FAS thioesterase (human) inhibition; AID 602261; inhibition, % at 15 µM; actives 0.67% (n = 360,000); recombinant FAS-TE, OMFH fluorogenic substrate, fluorescence endpoint;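 active = compounds whose normalised, plate-corrected inhibition of enzyme fluorescence in the single-dose primary screen is 50% or more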;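 also: 0% = DMSO with enzyme and 100% = substrate without enzyme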
FAS-TE conf = confirmation of human fatty acid synthase thioesterase inhibitors. shares compounds with FAS-TE inh. recombinant FAS-TE, OMFH fluorogenic substrate, fluorescence. inhibition, % at 15 µM. actives 45% (n = 2,300). AID 624325;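 active = compounds inhibiting the enzyme by at least 50% at 15 µM in any one of the replicates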;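 also: 0% = enzyme with DMSO only and 100% = wells lacking enzyme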
* = called active by the depositor; . = not tested or not shown.

SMILES	ADAM17 inh	ADAM10 inh	GRIN3A LBD mod	aDG glyco act	FAS-TE inh	FAS-TE conf
CC(=NNC(=S)N1CCCCC1)c1cccc(C)n1	-28	-93	0	0	-9	.
O=C(Nc1nnc(-c2ccc(F)cc2)o1)c1cccc([N+](=O)[O-])c1	3	4	-16	6	56*	54*
NC(=O)c1ccc(C(F)(F)F)n(Cc2c(Cl)cccc2Cl)c1=O	1	13	-10	0	50*	41
COc1ccccc1Oc1ccc(NC(=O)c2ccc(Cl)cc2)cc1	2	7	-7	1	3	.
CCc1nc2c(OCc3ccc(Cl)cc3Cl)cccn2c1N(C=O)Cc1ccc(OC)cc1	1	-11	.	1	78*	62*
COc1cccc(CC(=O)Nc2ccc3c(c2)OC2(CCCC2)O3)c1	-2	7	-6	0	14	.
CN(CCc1ccccc1)C(C(=O)Nc1ccc2c(c1)OCCO2)c1ccnc2ccccc12 (configuration not stated)	2	4	.	0	26	.
COc1ccc(NC(=O)CCC(=O)NCCO)cc1	0	0	0	0	-1	.
Cc1ccc(S(=O)(=O)c2cn(Cc3ccc(F)cc3)c3cc4c(cc3c2=O)OCO4)cc1	-10	-29	-3	0	58*	20
CCn1cc(/C=C(\NC(=O)c2ccc(OC)cc2)C(=O)NCCCn2ccnc2)c2ccccc21	-4	-4	.	0	-6	.
Cc1cccn2c(=O)c(/C=C(\C#N)C(=O)NCc3ccco3)c(N3CCCCCC3)nc12	-24	-57	-1	0	53*	48
CCOc1ccc(NC(=S)N2CCc3cc(OC)c(OC)cc3C2COc2ccc3c(C)cc(=O)oc3c2)cc1 (configuration not stated)	-57	-198	-19	0	78*	6
COc1ccc(/C=C2\SC(=O)N(CCNC(=O)C3CCN(S(=O)(=O)c4cccs4)CC3)C2=O)cc1	-1	6	-13	0	54*	16
CC(=O)N(C1=C(Cl)C(=O)c2ccccc2C1=O)C1CCCCC1	-2	-9	-5	0	80*	71*
COC(=O)N1C(=O)[C@](c2ccccc2)(C2CCCCC2)N1C(=O)OC	3	-4	-1	0	80*	95*
CCN(C(=O)COC(=O)c1cccc(S(=O)(=O)N(C)C)c1)c1c(N)n(Cc2ccccc2)c(=O)[nH]c1=O	1	1	-2	0	-11	.
Cc1nn(Cc2ccc(F)cc2)c2sc(C(=O)Nc3ccc(N4CCOCC4)cc3N3CCOCC3)cc12	-1	0	-1	-1	52*	26
C[C@@H]1OC(Nc2ccc(N=Nc3ccccc3)cc2)[C@H](O)[C@H](O)[C@H]1O (some centres not stated)	4	4	-1	0	-7	.
O=C(O)c1ccc(N/N=C/c2ccc(-c3cc(Cl)ccc3Cl)o2)cc1	-9	-31	-6	0	81*	84*
CC1(C(=O)NS(=O)(=O)c2ccc(C#N)cc2)CCN1C(=O)Cc1ccc(Cl)cc1Cl (configuration not stated)	-3	-15	.	0	55*	70*
CCc1ccccc1NC(=O)c1cc(-c2ccc(F)cc2)on1	-2	2	2	0	-8	.
c1ccn(-c2ccc(-c3ccn[nH]3)cc2)c1	-1	-6	-13	0	-2	.
O=C(NNS(=O)(=O)c1ccc([N+](=O)[O-])cc1)c1cnn(-c2ccccc2)c1-n1cccc1	-4	-9	0	0	65*	75*
Cc1ccccc1CS(=O)(=O)c1nnc([C@H](Cc2ccccc2)NC(=O)OC(C)(C)C)o1	4	10	-4	0	64*	27*
CSc1cc(-c2ccccc2)n(Cc2c(Cl)cccc2Cl)c(=O)c1C#N	-1	3	1	0	19	.
SMILES	ADAM17 inh	ADAM10 inh	GRIN3A LBD mod	aDG glyco act	FAS-TE inh	FAS-TE conf
O=C(CC1Nc2ccccc2NC1=O)NCCCN1CCCCCC1 (configuration not stated)	-23	-76	-2	0	-6	.
O=C(COC(=O)c1cc([N+](=O)[O-])ccc1N1CCOCC1)Nc1ccc(Cl)cc1	6	12	-8	0	81*	49*
CCOC1=C2[C@@H](CN(S(=O)(=O)c3ccc(C)cc3)[C@H]2c2ccccc2)[C@H]2C(=O)N(Cc3ccccc3)C(=O)[C@H]2C1	-1	-3	.	0	76*	19
O=S1(=O)CCN(Cc2ccc(Cl)c(Cl)c2)CC1	-3	-3	-3	0	-5	.
O=C1C(=Cc2ccc(Br)o2)C(=O)c2ccccc21	.	.	-10	0	6	.
CCSc1nc2ccccc2n1Cc1cccc([N+](=O)[O-])c1	-4	4	2	1	59*	20
COc1cc(CN(C)c2ccc(S(=O)(=O)N3CCCC3)cn2)ccc1OC(F)F	-3	3	0	0	68*	22
O=C(N1CCCCCC1)n1c(Cc2ccccc2)nc2ccccc21	5	9	4	0	-2	.
CCN(CC)S(=O)(=O)c1ccc(C(=O)NNc2nc(-c3ccccc3)c3cc(Br)ccc3n2)cc1	0	4	-2	0	68*	20
COc1ccc(S(=O)(=O)n2ccc(-c3cnc(-c4ccccc4)s3)n2)cc1	-78	-225	-9	0	58*	42
O=C(Nc1ccccc1)c1ccc2c(c1)OCCO2	0	-2	-1	0	-6	.
COc1ccc(S(=O)(=O)N2CCCCCC2)cc1C(=O)N(C)Cc1ccc(C(C)(C)C)cc1	-5	-7	0	0	44	.
CC(NC(=O)CC(c1ccccc1)c1cc(Cl)ccc1O)c1ccccc1 (configuration not stated)	6	8	-13	1	50*	48
Cc1cc(-c2onc(C)c2C(=O)Nc2ccc(C(F)(F)F)cc2)no1	-3	4	0	0	-1	.
Cc1ccc(S(=O)(=O)Oc2ccc(/C=C(/NC(=O)c3ccccc3)C(=O)NCCC(=O)O)cc2)cc1	-5	11	-2	0	-1	.
O=C(C[C@H]1C[C@H](C(=O)N2CCOCC2)[C@@]2(CCC3CCCC3)c3[nH]c4cc(-c5ccco5)ccc4c3CCN2C1=O)NCCc1ccccn1	-108	-377	-1	0	64*	71*
